# Experimental data published in ChEMBL document CHEMBL4513216, “Probing the Open Global Health Chemical Diversity Library for Multistage-Active Starting Points for Next-Generation Antimalarials” (ACS Infect Dis, 2020).
# Screen size: about 69,000 compounds; about 8,600 (12%) showed an effect of 50% or more. The full list was thinned out, with strong results kept by preference.
# Test system: Plasmodium berghei
# Assay: Screen against P. berghei liver stage (PbLuc), transformed with Luciferase, at 10uM
# Assay type: functional, HepG2
# Settings: tested at 10 uM
row,Compound,INHIBITION [%]
1,O=C([C@H]1C[C@H]2OCC[C@H]2N(C(=O)C2CCOCC2)C1)N1CCCCO1,28.3
2,COc1ccc(Cn2c(C3CCNCC3)cc3cccnc32)cc1,36.8
3,O=C(CC1CC1)N1CC[C@H]2OCC[C@@]2(COc2ncccc2F)C1,-31.3
4,CC(C)Nc1nc(N2CCCC2)nc2c1CN(c1ncc(F)cn1)CC2,65.8
5,O=C(c1cc(C2CCCCN2C(=O)C2CCC2)n[nH]1)N1CCOCC1 (stereo unspecified),-22.6
6,Cc1c[nH]c(CN2CCOC(c3ccc(Cl)c(Cl)c3)C2)c(C)c1=O (stereo unspecified),19.8
7,Cc1ccn2ncc(C(=O)N3CCCC(n4cccn4)C3)c2n1 (stereo unspecified),50.5
8,Cc1nn(C)c(C)c1-c1ccc(=O)n(C(C)C(=O)NC2CCCCC2)n1 (stereo unspecified),47.6
9,Cc1ncnc2c1CCN(C(=O)Cc1ccccn1)CC2,14.1
10,Cn1nc(Br)c2c(NCCSCCCO)ncnc21,23.1
11,Cc1ccc(C(=O)N(C)Cc2cc(C)on2)cn1,21.5
12,Cc1nc(NC(=O)CCN2C(=O)c3ccccc3NC2C(C)C)sc1C (stereo unspecified),28.7
13,Cc1nc(NCc2cccc(F)c2)cc(C2CCNCC2)n1,24.8
14,O=C(NCCNC1CCCC1)c1cccs1,-0.902
15,CCN(CC)c1ncnc2c1CCN(c1ccc(C)nn1)CC2,52.1
16,CS(=O)(=O)NCCCN1CCCC1c1cccc(Br)c1 (stereo unspecified),-5.25
17,CC(C)(C)c1noc(CN2CCCCC2Cn2cncn2)n1 (stereo unspecified),39.15
18,CCOCCCNC(=O)NCc1c(C)nn(C)c1C,52.5
19,CCc1noc(CN(CCS(C)(=O)=O)C(C)(C)C)n1,-37.1
20,CC(c1ccco1)N(C(=O)c1cccc(C#N)c1)C1CC1 (stereo unspecified),-11
21,Cc1sc(N)nc1-c1ccc(Cl)cc1,-7.77
22,CN(C)Cc1cncc2c1CCN(Cc1cnn(C)c1)C2,59.8
23,CC(=O)N1CCc2[nH]cnc2C1C1=CCCN(CCn2cccc2)C1 (stereo unspecified),12.8
24,COc1ccc([C@@H](C)n2ccnc2-c2cc3n(n2)CCCNC3)cc1,15
25,CC(NCc1ccc(F)cc1)c1ccc(S(C)(=O)=O)cc1 (stereo unspecified),25.5
26,CCc1noc(C(C)N(C)CC(=O)Nc2c(C)cccc2C)n1 (stereo unspecified),-8.69

row,Compound,INHIBITION [%]
1,CCCNS(=O)(=O)c1cnccc1N1CCN(C(C)C)CC1,-15.5
2,O=C(C1CCOCC1)N1CCOC(CC2CCCCC2)C1 (stereo unspecified),54.8
3,Clc1ccc(CN2CCCC(Cn3cncn3)C2)c2ncccc12 (stereo unspecified),35.1
4,Cc1csc(CN2C[C@@H]3CN(C)CCO[C@@H]3C2)n1,57.5
5,Cc1nc[nH]c1CN1CCN(C2CCOCC2)CC(C(N)=O)C1 (stereo unspecified),7.52
6,Cc1ncsc1C(=O)N1CCCC(CO)(CC2CC2)C1 (stereo unspecified),29.4
7,CC(C)n1nc2c(cc1=O)CN(Cc1nc(-c3ccco3)no1)CC2,54.4
8,Cn1cc(CCNCC2CNc3ccnn3C2)cn1 (stereo unspecified),71.4
9,Cc1cc2cccc(NC(=O)N3CC[C@H]4CC[C@@H](C3)N4C)c2o1,-4.01
10,COCCC(=O)N1CCCC1c1csc(Nc2ccccn2)n1 (stereo unspecified),30.8
11,O=C(NCC1(O)COCCN(Cc2cccc(O)c2)C1)c1cscn1 (stereo unspecified),-19.7
12,Cc1cccc(NCc2nn(C)c(=O)[nH]2)c1,59.8
13,CS(=O)(=O)CCC(=O)Nc1ccsc1,-120
14,CC(C)OCCC(=O)N1CCN(CC(O)c2ccccc2)CC1 (stereo unspecified),-12.5
15,CCc1nnc(Nc2cccc(C3CCN(C)CC3)n2)s1,12.3
16,CC(=O)c1ccc(N2CCC3(CC2)CC(=O)N(C)C3)nc1,34.1
17,COc1ccccc1C(NCc1ccc(SC)cc1)c1nccn1C (stereo unspecified),29.06
18,CCNC(=O)N(C)Cc1ccc(SC)c(OC)c1,55.1
19,O=C(CN1CCCC1c1cccs1)N1CCc2sccc2C1 (stereo unspecified),19.2
20,CN(Cc1cccc(C#N)c1)Cc1nc2c(cnn2C)c(=O)[nH]1,44.3
21,c1cncc(-c2nnn3c2COCC(CNC2CCOCC2)C3)c1 (stereo unspecified),33.4
22,CCCc1nnc2sc(C3CCS(=O)(=O)CC3)nn12,33
23,Cc1nc(C)c(-c2ccn(CC(=O)Nc3cnn(C)n3)n2)s1,82.4
24,Cc1ncsc1CN(Cc1ccccc1)Cc1ccncc1,12.1
25,CC(C)c1nnc2ccc(N3CCC(C(=O)O)CC3)nn12,-9.3
26,Cc1c(NCc2cccnc2)cccc1C(=O)N1CCC(N(C)C)C1 (stereo unspecified),24.4

row,Compound,INHIBITION [%]
1,CCC[C@H]1CN(CCS(C)(=O)=O)C[C@@H]1NC(=O)c1cc[nH]n1,13
2,CN(C)C(=O)CN1CCc2ncnc(N(C)C)c2CC1,3.17
3,COCCOCC(C)NC(=O)COc1nn(C)c2nc(C)cc(C)c12 (stereo unspecified),9.63
4,COc1ccc(-c2ccc(C(=O)O)c(F)c2)c(F)c1,15.2
5,CC(NC(=O)Nc1ccc(-n2cncn2)cc1)C(=O)NC(C)(C)C (stereo unspecified),41.4
6,Cc1c(O)oc(-c2ccc(Br)cc2)nc1=O,55.5
7,Cc1cc(NCCN)nc(-c2ccccc2O)n1,17.7
8,CCc1cnccc1C(=O)NC1CCN(Cc2ccccc2F)CC1,23.1
9,CS(=O)(=O)CCn1ccc(NC(=O)Cc2ccccc2F)n1,21.2
10,COCC(=O)NCCn1nc(-c2cc(C)oc2C)ccc1=O,-0.275
11,Cc1noc(C)c1CN1CCC2(CC1)NC(=O)CC2c1ccncc1 (stereo unspecified),25.5
12,O=C(c1cc[nH]n1)N1CCN(C(c2ccccc2)C(F)(F)F)CC1 (stereo unspecified),17.1
13,Cc1ccc(C(=O)N2CCC3(CC2)NC(=O)CC3c2ccccc2)cn1 (stereo unspecified),-16.2
14,Cc1cnn(C2CCCN(C(=O)c3ccc(-n4cnnn4)cc3)C2)c1 (stereo unspecified),47.4
15,CC(C)c1ccc(C2CC(=O)Nc3c2cnn3C)cc1 (stereo unspecified),14.7
16,O=C(C1CCOCC1)N1CCOCC(Cc2ncccn2)C1 (stereo unspecified),19.3
17,CCc1noc(C(C)N(C)CC(=O)Nc2cccc(C)c2C)n1 (stereo unspecified),41.4
18,CC(=O)N1CCOC2(CCN(C(=O)C3CC3)CC2)C1,85.6
19,Cc1cnn(C2CCCN(C(=O)CCc3ccncc3)C2)c1 (stereo unspecified),26.4
20,Cc1nc(O)ccc1C(=O)N1CCCC1c1nc(-c2ccccc2)n[nH]1 (stereo unspecified),69.8
21,CN1CC[C@H](c2nnc(-c3cncn3C)o2)C1,61.5
22,COc1cc(NCc2c(C)noc2C)c(C(=O)N(C)C)cc1OC,-16.1
23,CN1CCN(C(=O)C2CCCN(c3cccnn3)C2)CC1 (stereo unspecified),42.4
24,CC(C)CN(C)Cc1nc2c(cnn2C)c(=O)[nH]1,-14.935
25,CCCC(C)CS(=O)(=O)NCc1cccnc1N(C)C (stereo unspecified),-33.9
26,CC(N1CCN(C(=O)NCc2cccc(C#N)c2)CC1)C(F)(F)F (stereo unspecified),56.7

row,Compound,INHIBITION [%]
1,Cc1cnn(CC2CN(CC(=O)Nc3nncs3)CCO2)c1 (stereo unspecified),30.76
2,CC(CNC(=O)c1cn(-c2ccccc2)nn1)Cn1cccn1 (stereo unspecified),20.2
3,CCNc1cc2c(nn1)CCN(C(=O)c1ccnc(N(C)C)c1)C2,4.59
4,Cn1ccnc1CN1CCCN(C(=O)c2ccc(Cl)o2)CC1,29.1
5,CCCn1c(C)cc(C(=O)CN2C(=O)c3ccccc3CS2(=O)=O)c1C,31.8
6,CN(C)C(=O)N1C[C@@H]2COC[C@]2(CNS(C)(=O)=O)C1,14.2
7,CN(Cc1ccccc1NCc1cscn1)C(=O)c1cccs1,20.6
8,COc1ccc(Cl)cc1CS(=O)(=O)Cc1noc(C)n1,34.7
9,CSc1ncc(CN2C[C@@H]3CC[C@H]2CN(C2CCOCC2)C3)cn1,9.91
10,CC(=O)NCC(=O)N1CCN(Cc2ccncc2)c2ncccc2C1,76.5
11,CN1CCN(C2COC3(CCN(Cc4cccs4)CC3)C2)CC1 (stereo unspecified),1.94
12,OC1(Cn2ccc3ncccc32)CCN(Cc2ccccc2F)CC1,70.1
13,O=c1c2c(ncn1CCO)nc1n2CCC1,1.98
14,COCCNC(=O)NCc1cc(-c2ccncc2)n(C2CCCC2)n1,26.4
15,CCCc1nnc(NC(C)c2ccc3c(c2)OCCO3)o1 (stereo unspecified),53.9
16,CC[C@@H]1N(Cc2nccs2)CCC[C@]12CCC(=O)N2C,-27
17,Cc1cc2nc(C(C)C)cc(NCCc3cccn3C)n2n1,39.5
18,O=C(c1cccc(F)c1)N1CCc2ncc(Cn3cccn3)n2CC1,3.58
19,Cc1nn(C)c(C)c1-c1cc(-c2cnn(C)c2C2CC2)c(C#N)c(N)n1,34.5
20,Cn1cnc2ccc(NC(=O)CC3CCN(S(C)(=O)=O)CC3)cc21,-9.2
21,O=c1c(NCCNCCO)c(N2CCN(Cc3ccccc3)CC2)c1=O,28.3
22,O=C(O)c1cc(-c2ccc3c(c2)OCO3)cc(S(=O)(=O)NC2CC2)c1,8.74
23,O=C(CO[C@@H]1CC[C@H]2[C@H]1OCCN2Cc1ccccn1)N1CCCC1,54.1
